Hit rate of the full screen: of about 230,000 compounds, about 3,600 (1.6%) were called active. Not shown: some 15% with an inconclusive outcome. Calls come from the whole dose curve; as a rule, active = well fitted inhibition curve with a large enough effect (not every such curve was filed as active); inconclusive = small, poorly fitted or top-dose-only effect, or another doubt; inactive = no such curve, though single readings can be large or run the other way. Shown is part of a subset that was picked to be rich in actives. A call without a number means that no potency is given here.
Note: nearly all actives have a fitted effect of over 50% in size.
Potency is the fitted concentration of half-maximal effect.

Lysine-specific demethylase 4E (Homo sapiens), sequence (B2RXH2 1-337 limits assumed): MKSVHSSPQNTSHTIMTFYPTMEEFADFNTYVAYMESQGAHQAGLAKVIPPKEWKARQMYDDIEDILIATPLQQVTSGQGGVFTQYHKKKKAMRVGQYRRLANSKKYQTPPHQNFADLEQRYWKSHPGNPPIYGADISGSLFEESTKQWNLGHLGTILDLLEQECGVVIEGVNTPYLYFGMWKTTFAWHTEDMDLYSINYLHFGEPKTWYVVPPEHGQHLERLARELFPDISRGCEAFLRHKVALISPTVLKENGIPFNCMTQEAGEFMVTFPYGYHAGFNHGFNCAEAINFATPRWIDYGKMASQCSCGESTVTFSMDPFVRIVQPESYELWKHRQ

This test has as its target Lysine-specific demethylase 4E (Homo sapiens) (UniProt B2RXH2). The test can be described thus: qHTS Assay for Inhibitors of Human Jumonji Domain Containing 2E (JMJD2E). Conditions: JMJD2E catalytic domain, FDH-coupled NADH fluorescence (FDH is formaldehyde dehydrogenase); series mostly up to 57.1 µM. An excerpt: Assay Provider: Structural Genomics Consortium [SGC] Screening Center PI: Austin, C.P. Screening Center: NIH Chemical Genomics Center [NCGC] The fine interplay among methylation states of several lysine residues on the tails of histone proteins is a major determinant of the transcriptional state of the associated DNA coding regions and is commonly referred to as the histone code. Histone lysine demethylases catalyze the removal of methyl groups from methylated lysine sidechains on histones H3 and H4, thus antagonizing the reactions catalyzed by histone lysine methyltransferases. […] In search for novel inhibitors of JMJD2E demethylase, a member of the largest set of histone demethylases belonging to the Fe(II) and 2-oxoglutarate oxygenase (2OG) superfamily, we performed a quantitative high-throughput screen (Inglese 2006) by using an assay which utilizes a trimethylated peptide substrate corresponding to a fragment of histone H3 (sequence ARKme3STGGK) with detection of the formaldehyde co-product in real time by a formaldehyde dehydrogenase (FDH) coupled reaction. FDH catalyzes oxidation of formaldehyde to formic acid with the concomitant reduction of the non-fluorescent beta-nicotinamide adenine dinucleotide hydrate (NAD+) cofactor to the fluorescent NADH co-product. References: Inglese, J., Auld, D., Jadhav, A., Johnson, R., Simeonov, A., Yasgar, A., Zheng, W. and Austin, C. Proc Natl Acad Sci USA 2006, 103, 11473-11478. N. R. Rose, S. S. Ng, J. Mecinovic, B. M. Lienard, S. H. Bello, Z. Sun, M. A. McDonough, U. Oppermann and C. J. Schofield, J Med Chem, 2008, 51, 7053-7056. Sakurai, M., Rose, N., Schultz, L., Quinn, A., Jadhav, A., Ng, S., Oppermann, U., Schofield, C.J. and Simeonov, A. Mol BioSystems 2009, in press. S. Michael, D. Auld, C. Klumpp, A. Jadhav, W. Zheng, N. Thorne, C. Austin, J. Inglese and A. Simeonov, Assay Drug Dev Technol, 2008, 6, 637-657.
Reagents and Controls: Ferrous ammonium sulfate, (+)-sodium L-ascorbate, beta-nicotinamide adenine dinucleotide hydrate (NAD+), Tween-20, formaldehyde dehydrogenase from P. putida (FDH), and disodium 2-oxoglutarate were from Sigma (St. Louis, MO). Black solid-bottom 384-well or 1,536-well assay plates were from Greiner Bio-One (Monroe, NC). Enzyme was supplied by Prof. Udo Oppermann, SGC-Oxford. The catalytic domain of human JMJD2E (residues 1-337) was produced as an N-terminally His6-tagged protein in E. coli, and purified by Ni-affinity chromatography and size-exclusion chromatography, and stored in HEPES 50 mM/ NaCl 500 mM pH 7.5, as reported in Rose 2008. The trimethylated histone peptide substrate ARK(me3)STGGK was synthesized and HPLC-purified by the Tufts University Core Facility (Boston, MA). Substrate solution (Sakurai 2009) contained 50 uM ARK(me3)STGGK, 0.00025 U/uL FDH, 50 uM 2-oxoglutarate, 250 uM NAD+, 1 mM ascorbate, and 10 uM ferrous ammonium sulfate. Controls and plate map: Buffer (150 mM HEPES pH 7.5 containing 0.01% Tween-20) in columns 3 and 4 as negative control (no enzyme) and 100 nM JMJD2E final concentration in columns 1,2, and 5-48. Assay Steps: Enzyme and buffer solutions (3 uL) were dispensed into a 1,536-well Greiner black solid-bottom assay plate. The library compounds (23 nL) were transferred using a Kalypsys pintool equipped with 1,536-pin array. The plate was incubated at room temperature (15 min), and then a 1 uL aliquot of substrate solution was added to initiate the reaction. The plate was transferred to ViewLux imager where an initial reading using standard UV optics (Ex 340 nm, Em 450 nm) was obtained. The plate was then removed from the reader, incubated for 30 minutes at room temperature, and returned to the reader for a second fluorescence reading. A fully automated robotic screening system (Kalypsys Inc, San diego, CA) was used to perform the above steps as described previously (Michael 2008). […]
(In general: Quantitative high-throughput screening tests each substance at several concentrations.)
For `CC(C)C[C@H](CO)Nc1nc(N(C)c2cccc(Cl)c2)c2ncn(C(C)C)c2n1`, the Potency result is “inactive”.
Then `COc1ccc2c(c1)O[C@@H](c1ccc3c(c1)OCO3)[C@H](OC(=O)NCCc1ccc(OC)c(OC)c1)C2=O`, with “inactive”.
Take `CCN(CC)c1ccc(/C=N/NC(=O)c2cnccn2)c(O)c1`: the Potency was 10 µM (active).
Take `Cc1[nH]n(C)c(=O)c1N=Nc1ccc(S(C)(=O)=O)cc1`: the Potency result is “inactive”.
With `O=C(CSc1nc(O)c(Cc2ccccc2)c(=O)[nH]1)Nc1nc2c(s1)CCCC2`, the Potency entry was “inactive”.
The same measure for `CCC1C(C#N)=C(SC)NC2=C1C(=O)CC(C)(C)C2` (stereo not given): “inactive”.
The same measure for `Oc1[nH]c2ccc(Br)cc2c1N=Nc1nn[nH]n1`: “inactive”.
Then `O=C(NCCOCc1ccc(Cl)cc1)c1ncn[nH]1`, with “inactive”; and `CCn1cc(C(=O)NCCCN2CCCCCC2)c(=O)c2cc(S(=O)(=O)N3CCc4ccccc4C3)ccc21`, with 25.1 µM (active).
In the case of `CC(=O)Nc1ccc(NC(=O)CSc2ncnc3c2cnn3Cc2ccccc2)cc1`, the Potency entry is “inactive”.
The same measure for `Cc1ccc(C(=O)NCC(=O)OCC(=O)Nc2cccc(S(=O)(=O)N3CCCC3)c2)cc1C`: “inactive”.
As for `CCn1cc(CN2CCCC(CNS(=O)(=O)Cc3ccccc3)C2)cn1` (stereo not given), the Potency result is “inactive”.
Turning to `CC1(C)CC(=O)C(N=Nc2c(F)cccc2F)=C(O)C1`, the Potency result is “inactive”.
On to `CCC(C)(C)NC(=O)C1c2ccccc2Oc2ccccc21`, for which the Potency result was “inactive”.
Regarding `O=C(CNc1ccc(F)cc1F)NC(=O)NCc1ccco1`, the Potency entry was “inactive”.
The same measure for `CCOC(=O)c1c(CC(C)C)csc1/N=C/C1=C(O)CCCC1=O`: “inactive”; for `COc1cccc(N2C(=O)CC(N3CCc4ccccc4C3)C2=O)c1` (stereo not given): “inactive”; for `Oc1cc(O)c2c(c1)OC(c1ccc(O)c(O)c1)C(O)C2` (stereo not given): 11.2 µM (active).
Then `O=C1CC(N2CCN(c3ccc(F)cc3)CC2)C(=O)N1c1ccccc1` (stereo not given), with “inactive”; and `COc1c(O)cc2oc(-c3ccc(O)c(O)c3)cc(=O)c2c1O`, with 10 µM (active); and `Cc1cc(=O)n2c3c(cccc13)CCC2`, with “inactive”.
Consider `Cc1c(CCOC(=O)CC23CC4CC(CC(C)(C4)C2)C3)sc[n+]1Cc1ccc([N+](=O)[O-])cc1`, for which the Potency was 10 µM (active).
Regarding `Nc1ccc(N=Nc2ccccc2Cl)c(N)n1`, the Potency result was “inactive”.
The same measure for `COc1ccc(CCC(=O)c2c(O)cc(OC3OC(CO)C(O)C(O)C3O[C@@H]3OC(C)C(O)C(O)C3O)cc2O)cc1O` (stereo not given in full): “inactive”.
The same measure for `COc1ccc(COCC(O)CN2CCC(C(N)=O)CC2)cc1` (stereo not given): “inactive”; for `CC(C)(C)C(=O)OCc1nc(-c2ccc(O)c(O)c2)cs1`: 12.6 µM (active).
`O=c1[nH]c2cccnc2n1-c1ccc([N+](=O)[O-])cc1`: the Potency entry is “inactive”.
The same measure for `Oc1c(C(c2ccccn2)N2CCOCC2)ccc2cccnc12` (stereo not given): “inactive”.
Then `CCN(CC)c1ccc(/C=N/Nc2nc(C)cc(C)n2)c(O)c1`, with “inactive”.
For the compound `NC(=O)COc1ccc2c3c(c(=O)oc2c1)CCCCC3`, the Potency result is “inactive”.
`Cc1cccc(-[n+]2c(-c3cccc(Br)c3)[nH]c3nc4ccccc4nc32)c1`: the Potency is 25.1 µM (active).
Then `CN1CCN(Cc2c(O)ccc3c2oc(=O)c2ccccc23)CC1`, with “inactive”; and `CS(=O)(=O)c1ccc(Cl)c(NC(=O)Nc2ccccc2)c1`, with “inactive”; and `O=C(CSc1ncn[nH]1)Nc1nc(-c2cccc([N+](=O)[O-])c2)cs1`, with “inactive”.
The same measure for `CCCN(CCc1ccccc1)C1CCc2c(O)cccc2C1` (stereo not given): “inactive”; for `CCc1ccc[n+](-c2nc([O-])sc2C=O)c1`: “inactive”; for `COc1ccc(OC)c(Nc2nc(-c3ccc(O)c(O)c3)cs2)c1`: 28.2 µM (active).
With `CC(C)C[C@@H](CC(=O)N[C@@H](CCC(=O)O)CC(=O)O)NC(=O)[C@@H]1CCCC[C@H]1NC(=O)C[C@@H](NC(=O)C[C@H](Cc1c[nH]c2ccccc12)NC(=O)[C@@H]1CCCC[C@H]1N)C(C)C`, the Potency was 15.8 µM (active).
Consider `Cc1ccc(C(=O)NC(=S)NCCN2CCOCC2)cc1`, for which the Potency entry is “inactive”.
Then `CCCCCCCCCCCCC(NC(C)=O)(C(=O)OCC)C(=O)OCC`, with “inactive”.
Regarding `O=C(Nc1n[nH]c(C(F)(F)F)n1)c1cccs1`, the Potency result is “inactive”.
The same measure for `ON=C1/C(=N\O)CC2(C/C1=N/O)OCCO2`: 7.08 µM (active); for `C/C(=C\c1ccco1)CN1CCC(N2CCC(C(=O)N3CCOCC3)CC2)CC1`: “inactive”.
In the case of `O=[N+]([O-])c1ccccc1NCc1ccc(Cl)cc1`, the Potency result was “inactive”.
`Cc1cc(-c2nnc(CCC(=O)NC(c3ccccc3)c3ccccc3)o2)no1`: the Potency entry was “inactive”.
For `O=C(Nc1cccc(S(=O)(=O)NC2=NCCC2)c1)C1CCCCC1`, the Potency result is “inactive”.
Turning to `COc1ccc(N=C(C)c2sc3ccccc3c2O)cc1`, the Potency entry is “inactive”.
The same measure for `Cc1ccc(SCc2c(C(=O)N/N=C/C3CC=CCC3)nnn2-c2nonc2N)cc1` (stereo not given): “inactive”.
As for `c1ccc(-c2nnc(N3CCOCC3)c3ccccc23)cc1`, the Potency entry was “inactive”.
The same measure for `COCc1ccc(C(=O)N2CCc3c([nH]c4ccccc34)C2c2ccccn2)s1` (stereo not given): “inactive”; for `C/C(=N\NC(=O)c1ccc(C)cc1)C1C(=O)c2ccccc2C1=O`: 25.1 µM (active); for `COc1ccc(N(Cc2ccccc2)S(=O)(=O)c2cccc(C(=O)O)c2)cc1`: “inactive”.
The same measure for `Cc1ccc(S(=O)(=O)N(C)C)cc1NC(=O)c1n[nH]c(=O)c2ccccc12`: “inactive”; for `Cc1ccc(/C=N/NC(=S)Nc2cccc(S(=O)(=O)N(C)C)c2)o1`: “inactive”; for `CC1CC(C)(C)n2c(O)c(N=NC(N)=S)c3cccc1c32` (stereo not given): “inactive”.

The values above are taken from PubChem BioAssay AID2147 (National Center for Advancing Translational Sciences (NCATS), 2009).
